PubChem BioAssay (NCI)
This is part of a sample that, as a whole, favours compounds with a hit. Of some 83,000 tested, about 20% had one in any assay.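 Compound tested at a single concentration for 48 hours in 96-well plates; a percent growth value below 10 was scored as active.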

Columns and labels:
Assay in all cases: NCI-60 one-dose screen, 48 h (100 = growth as untreated, 0 = no growth, -100 = all killed)
SK-MEL-2 melanoma = settings: 10 µM
EKVX NSCLC = settings: 10 µM
SN12C renal = settings: 10 µM
UO-31 renal = settings: 10 µM
ACHN renal = settings: 10 µM
A498 renal = settings: 10 µM
CCRF-CEM leukemia = settings: 10 µM
MOLT-4 leukemia = settings: 10 µM
SR leukemia = settings: 10 µM
RPMI-8226 leukemia = settings: 10 µM
OVCAR-8 ovarian = settings: 10 µM
OVCAR-5 ovarian = settings: 10 µM
OVCAR-4 ovarian = settings: 10 µM
SK-OV-3 ovarian = settings: 10 µM
IGROV1 ovarian = settings: 10 µM
OVCAR-3 ovarian = settings: 10 µM
HS 578T breast = settings: 10 µM
NCI/ADR-RES ovarian = settings: 10 µM
CAKI-1 renal = settings: 10 µM
TK-10 renal = settings: 10 µM unless noted

Measured: growth

O=S(=O)(O)c1ccc(O)c2ccccc12
inactive: SK-MEL-2 melanoma 97.2% | EKVX NSCLC 88.9% | SN12C renal 103% | UO-31 renal 77.7% | ACHN renal 100% | A498 renal 112% | CCRF-CEM leukemia 99.4% | MOLT-4 leukemia 95.4% | SR leukemia 84.6% | RPMI-8226 leukemia 94.5% | OVCAR-8 ovarian 113% | OVCAR-5 ovarian 98.7% | OVCAR-4 ovarian 98.3% | SK-OV-3 ovarian 94.1% | IGROV1 ovarian 86.1% | OVCAR-3 ovarian 108% | HS 578T breast 102% | NCI/ADR-RES ovarian 98%

OCC(O)C(O)C(O)C(O)/C=N/O (configuration not stated)
inactive: SK-MEL-2 melanoma 107% | EKVX NSCLC 105% | SN12C renal 106% | UO-31 renal 98.4% | CAKI-1 renal 104% | A498 renal 102% | CCRF-CEM leukemia 81.6% | MOLT-4 leukemia 82.7% | SR leukemia 102% | RPMI-8226 leukemia 94.9% | OVCAR-8 ovarian 97.6% | OVCAR-5 ovarian 109% | OVCAR-4 ovarian 104% | SK-OV-3 ovarian 87.2% | IGROV1 ovarian 107% | OVCAR-3 ovarian 113% | HS 578T breast 103% | NCI/ADR-RES ovarian 103%

CCC(O)CC(CC)CO (configuration not stated)
inactive: SK-MEL-2 melanoma 134% | EKVX NSCLC 93.7% | SN12C renal 111% | UO-31 renal 94.6% | TK-10 renal 111% | CAKI-1 renal 96.6% | A498 renal 99.2% | CCRF-CEM leukemia 96.2% | MOLT-4 leukemia 102% | SR leukemia 108% | RPMI-8226 leukemia 111% | OVCAR-8 ovarian 104% | OVCAR-5 ovarian 104% | SK-OV-3 ovarian 115% | IGROV1 ovarian 114% | OVCAR-3 ovarian 130% | HS 578T breast 130% | NCI/ADR-RES ovarian 110%

C=CCc1cc(C(C)=O)cc(OC)c1O
inactive: SK-MEL-2 melanoma 130% | EKVX NSCLC 100% | SN12C renal 105% | TK-10 renal 102% | ACHN renal 121% | CAKI-1 renal 98.2% | A498 renal 100% | CCRF-CEM leukemia 106% | MOLT-4 leukemia 98% | SR leukemia 113% | RPMI-8226 leukemia 122% | OVCAR-8 ovarian 101% | OVCAR-5 ovarian 101% | OVCAR-4 ovarian 107% | SK-OV-3 ovarian 113% | OVCAR-3 ovarian 106% | HS 578T breast 102% | NCI/ADR-RES ovarian 107%

CCC(C#N)(CC)c1ccccc1
inactive: SK-MEL-2 melanoma 105% | EKVX NSCLC 105% | SN12C renal 98% | TK-10 renal 108% | ACHN renal 103% | CAKI-1 renal 113% | A498 renal 111% | CCRF-CEM leukemia 102% | MOLT-4 leukemia 107% | SR leukemia 108% | RPMI-8226 leukemia 104% | OVCAR-8 ovarian 107% | OVCAR-5 ovarian 104% | OVCAR-4 ovarian 113% | SK-OV-3 ovarian 102% | IGROV1 ovarian 112% | OVCAR-3 ovarian 109% | HS 578T breast 108% | NCI/ADR-RES ovarian 102%

CC1(O)OC(COc2ccc(Cl)cc2)COC1O (configuration not stated)
inactive: SK-MEL-2 melanoma 126% | EKVX NSCLC 94.7% | SN12C renal 101% | TK-10 renal 108% | ACHN renal 103% | CAKI-1 renal 90.1% | A498 renal 100% | CCRF-CEM leukemia 98.7% | MOLT-4 leukemia 60.9% | RPMI-8226 leukemia 109% | OVCAR-8 ovarian 100% | OVCAR-5 ovarian 111% | OVCAR-4 ovarian 99.1% | SK-OV-3 ovarian 116% | IGROV1 ovarian 113% | OVCAR-3 ovarian 116% | HS 578T breast 95.5% | NCI/ADR-RES ovarian 103%

COC(=O)C(C)Oc1ccc(OC#N)cc1 (configuration not stated)
inactive: SK-MEL-2 melanoma 110% | EKVX NSCLC 99.8% | SN12C renal 91.8% | TK-10 renal 107% | ACHN renal 101% | CAKI-1 renal 86.5% | A498 renal 107% | CCRF-CEM leukemia 102% | MOLT-4 leukemia 73.7% | RPMI-8226 leukemia 103% | OVCAR-8 ovarian 104% | OVCAR-5 ovarian 94.5% | OVCAR-4 ovarian 95.8% | SK-OV-3 ovarian 103% | IGROV1 ovarian 105% | OVCAR-3 ovarian 105% | HS 578T breast 90.1% | NCI/ADR-RES ovarian 99.9%

Nc1nc2c(c(-c3nc(N)nc4c3CCc3ccccc3-4)n1)CCc1ccccc1-2
inactive: SK-MEL-2 melanoma 134% | EKVX NSCLC 89.9% | SN12C renal 102% | TK-10 renal 131% | ACHN renal 95.1% | CAKI-1 renal 76.9% | A498 renal 125% | CCRF-CEM leukemia 107% | MOLT-4 leukemia 115% | RPMI-8226 leukemia 105% | OVCAR-8 ovarian 56.8% | OVCAR-5 ovarian 113% | OVCAR-4 ovarian 101% | SK-OV-3 ovarian 87.2% | IGROV1 ovarian 109% | OVCAR-3 ovarian 115% | HS 578T breast 80.3% | NCI/ADR-RES ovarian 101%

C=CCNc1ccccc1
inactive: SK-MEL-2 melanoma 95.5% | EKVX NSCLC 108% | SN12C renal 94.1% | TK-10 renal 95.7% | ACHN renal 101% | CAKI-1 renal 114% | A498 renal 119% | CCRF-CEM leukemia 93.6% | MOLT-4 leukemia 95.4% | SR leukemia 96.9% | RPMI-8226 leukemia 92.8% | OVCAR-8 ovarian 107% | OVCAR-5 ovarian 106% | OVCAR-4 ovarian 94% | SK-OV-3 ovarian 101% | IGROV1 ovarian 115% | OVCAR-3 ovarian 116% | HS 578T breast 110% | NCI/ADR-RES ovarian 114%

CS(=O)CC1=NC(=N)N=C1CS(C)=O (configuration not stated)
inactive: SK-MEL-2 melanoma 115% | EKVX NSCLC 98.7% | SN12C renal 101% | TK-10 renal 101% | ACHN renal 107% | CAKI-1 renal 92.9% | A498 renal 104% | CCRF-CEM leukemia 108% | MOLT-4 leukemia 107% | RPMI-8226 leukemia 107% | OVCAR-8 ovarian 99.9% | OVCAR-5 ovarian 111% | OVCAR-4 ovarian 103% | SK-OV-3 ovarian 108% | IGROV1 ovarian 113% | OVCAR-3 ovarian 118% | HS 578T breast 89.9% | NCI/ADR-RES ovarian 103%

CC(=O)OCC(=O)[C@@]1(O)CC[C@H]2[C@@H]3CC[C@@H]4C[C@H](O)CC[C@]4(C)[C@H]3C(=O)C[C@@]21C
inactive: SK-MEL-2 melanoma 101% | EKVX NSCLC 98.4% | SN12C renal 102% | TK-10 renal 110% | ACHN renal 107% | CAKI-1 renal 89.4% | A498 renal 91.8% | CCRF-CEM leukemia 74% | MOLT-4 leukemia 79.8% | SR leukemia 95.2% | RPMI-8226 leukemia 95.1% | OVCAR-8 ovarian 107% | OVCAR-5 ovarian 112% | OVCAR-4 ovarian 116% | SK-OV-3 ovarian 109% | IGROV1 ovarian 93.3% | OVCAR-3 ovarian 122% | HS 578T breast 100% | NCI/ADR-RES ovarian 110%

CCNCCCCNCCCCNCCCCNCCCCNCC
inactive: SK-MEL-2 melanoma 97.1% | EKVX NSCLC 76.2% | SN12C renal 115% | TK-10 renal 63.6% | ACHN renal 80.4% | CAKI-1 renal 77.7% | A498 renal 129% | CCRF-CEM leukemia 128% | MOLT-4 leukemia 151% | SR leukemia 68.5% | RPMI-8226 leukemia 82.4% | OVCAR-5 ovarian 108% | SK-OV-3 ovarian 118% | OVCAR-3 ovarian 93.4% | HS 578T breast 76.2% | NCI/ADR-RES ovarian 122%
